Results filed as inconclusive are left out. Where a call stands in place of a potency, no number is given. Unmarked numbers belong to inactive results. Activity calls are given as the source filed them. The call rests on the fitted dose curve; in most records, active means well fitted curve in the direction sought with a large enough effect in the repeat runs; inconclusive means weak or mixed curves; inactive means no such curve, though single readings can be large; an effect the other way counts as inactive or inconclusive.
Legend:
[1] = qHTS RealTime-Glo MT Cell Viability Assay in HEK293 cells - 16 hour (AID 1224872); further: nearly all actives have a fitted effect of over 50% in size; further: potency means the concentration at half of the fitted maximal effect
Method in brief: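 Cells + reagent dispensed (600 cells/well, HEK293) → 5 h at 37 C/5% CO2 → 23 nL compound in DMSO pinned → 40 h at 37 C → luminescence read at 0, 8, 16, 24, 32, 40 h.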

[2] = qHTS RealTime-Glo MT Cell Viability Assay in HepG2 cells - 8 hour (AID 1224873); further: nearly all actives have a fitted effect of over 55% in size
Method in brief: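 HepG2 cells mixed with RealTime-Glo MT reagents (NanoLuc plus cell-permeant prosubstrate) were seeded at 600 cells/well, incubated 5 h at 37 C/5% CO2, then pinned with compounds in DMSO; nonlytic luminescence tracked viability during 40 h treatment.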

[3] = qHTS RealTime-Glo MT Cell Viability Assay in HEK293 cells - 40 hour (AID 1224874); settings: RealTime-Glo luminescence; max response: hits give low values; further: nearly all actives have a fitted effect of over 50% in size; further: potency means the concentration at half of the fitted maximal effect
Method in brief: (§1)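 Viable HEK293 cells reduce a cell-permeant prosubstrate; the product diffuses out and is consumed by NanoLuc in the medium to give light. Compounds went in after a 5 h incubation and plates were read over the treatment course.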

[4] = A CellTox Green Cytotoxicity Assay to monitor cytotoxicity in HEK293 cells - 24 hour (AID 1224875); further: series mostly up to about 77 µM; nearly all actives have a fitted effect of over 45% in size
Method in brief: (§2)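 Fluorescence intensity, read at 0, 8, 16, 24, 32 and 40 h of compound treatment, reflected dye binding to DNA of dead HEK293 cells; compounds (23 nL, DMSO) were added 5 h after plating cells with reagent.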

[5] = qHTS RealTime-Glo MT Cell Viability Assay in HepG2 cells - 32 hour (AID 1224877); further: nearly all actives have a fitted effect of over 55% in size
Method in brief: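 Real-time, nonlytic viability: 600 HepG2 cells/well mixed with NanoLuc enzyme plus prosubstrate; 5 h settle, compound (DMSO) added by pintool; luminescence monitored over 40 h at 37 C.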

[6] = qHTS RealTime-Glo MT Cell Viability Assay in HEK293 cells - 0 hour (AID 1224880); further: top concentration of the series differs between compounds; nearly all actives have a fitted effect of over 45% in size
Method in brief: as §1

[7] = A CellTox Green Cytotoxicity Assay to monitor cytotoxicity in HEK293 cells - 32 hour (AID 1224881); further: nearly all actives have a fitted effect of over 40% in size
Method in brief: as §2

[8] = A CellTox Green Cytotoxicity Assay to monitor cytotoxicity in HepG2 cells - 24 hour (AID 1224878); further: nearly all actives have a fitted effect of over 45% in size
Method in brief: (§3)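 Using 1536-well format, dye-containing HepG2 suspension was seeded, allowed 5 h at 37 C/5% CO2, dosed by pintool with compounds, positive and negative controls, and imaged for fluorescence across 40 h.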

[9] = A CellTox Green Cytotoxicity Assay to monitor cytotoxicity in HepG2 cells - 16 hour (AID 1224876); further: nearly all actives have a fitted effect of over 45% in size
Method in brief: as §3

[10] = A CellTox Green Cytotoxicity Assay to monitor cytotoxicity in HepG2 cells - 40 hour (AID 1224879); further: nearly all actives have a fitted effect of over 40% in size
Method in brief: as §3

Compound	Potency [1]	Potency [2]	max response [3] [%]	Potency [4]	Potency [5]	Potency [6]	Potency [7]	Potency [8]	Potency [9]	Potency [10]	Potency [3]
CC(C)(C)C1CCCCC1O (stereo unspecified)	inactive	inactive	0.612	inactive	inactive	inactive	inactive	–	–	–	–
CN1CCC[C@@H]1c1cccnc1	inactive	inactive	7.25	inactive	inactive	inactive	inactive	inactive	–	–	–
CN(C)CCCNCCCN	inactive	inactive	24.4	inactive	inactive	inactive	inactive	–	–	–	–
CCCCOc1ccc(CC(=O)NO)cc1	2.68 µM (active)	inactive	–	inactive	inactive	inactive	inactive	inactive	inactive	–	–
NC(N)=N/N=C/c1c(Cl)cccc1Cl	inactive	inactive	-22.8	inactive	inactive	–	inactive	–	–	–	–
Cc1cc(CC(=O)O)c(C)n1-c1ccc(Cl)cc1	inactive	inactive	-0.616	inactive	inactive	–	inactive	inactive	–	inactive	–
O=S1(=O)c2cccc3cccc(c23)N1CCCN1CCN(c2ccc(F)cc2)CC1	inactive	inactive	-11.7	inactive	inactive	inactive	inactive	–	–	–	–
CC1CCc2cc(F)cc3c(=O)c(C(=O)O)cn1c23 (stereo unspecified)	inactive	inactive	7.68	inactive	–	inactive	inactive	inactive	–	–	–
CN(C)CC/C=C1\c2ccccc2COc2ccccc21	inactive	inactive	3.53	inactive	–	inactive	inactive	inactive	–	–	–
CCCCOc1cc(C(=O)OCCN(CC)CC)ccc1N	inactive	inactive	-18	–	inactive	inactive	–	–	–	–	–
O=[N+]([O-])c1cc[n+]([O-])cc1	inactive	inactive	-21.4	inactive	–	inactive	inactive	inactive	–	–	–
Oc1ccc(Cc2ccccc2)cc1	36 µM (active)	inactive	–	–	inactive	inactive	–	–	inactive	–	40.4 µM (active)
O=C(O)[C@@H]1[C@H]2C[C@H]3c4[nH]c5ccccc5c4CCN3C[C@@H]2CC[C@@H]1O	inactive	inactive	1.89	inactive	–	inactive	inactive	–	–	–	–
CCN(CC)C(C)CN1c2ccccc2Sc2ccccc21 (stereo unspecified)	inactive	inactive	–	inactive	–	inactive	inactive	inactive	inactive	inactive	–
CC/C(=C\C(=N/O)C(N)=O)C(C)[N+](=O)[O-] (stereo unspecified)	inactive	inactive	22.3	–	inactive	inactive	inactive	inactive	inactive	inactive	–

Reference: PubChem BioAssay (Tox21)
